Assay outcomes: PubChem, several laboratories
Compounds with a hit are over-represented: about 1.3% of the library has one in this group of screens.
NR5A2 inv ag: suppresses constitutive activity of human LRH-1 | AID 602396 | hit rate 0.13% among 360,000 | HEK293T StAR-luciferase reporter, LRH-1 transfected, 24 h | inhibition, % at 3.6 µM;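 active = inhibition above the mean inhibition of all tested compounds plus 3 SD, cut at about 73% in these data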
NCOA1 inh: inhibits human SRC1 coactivator | hit rate 0.12% among 360,000 | AID 588354 | HEK293 GAL4-SRC1 luciferase reporter, luminescence | Q15788 | inhibition, % at 3.6 µM;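 active = inhibition above the campaign mean plus 3 SD, with each screening campaign given its own cutoff, cut at about 60% in these data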
COUP-TFII inh: NR2F2 (human) inhibition, primary screen; P24468; HEK293T NGFI-A luciferase reporter, luminescence; inhibition, % at 8.6 µM; hit rate 0.7% among 370,000;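 active = inhibition above a per-plate cutoff, mean inhibition of test wells between control levels plus 3 SD, cut at about 38% in these data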;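 note: cells cotransfected with COUP-TFII expression vector driving the NGFI-A reporter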
SRC2 inh: human SRC2 (NCOA2) inhibition. Q15596. HEK293 GAL4-SRC2 luciferase reporter, luminescence. inhibition, % at 9 µM. hit rate 0.17% among 370,000;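 active = inhibition above the mean inhibition of all tested compounds plus 3 SD, set per campaign, cut at about 52% in these data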
Target sequence (Q15596 whole entry, looked up, the tested form may be a part): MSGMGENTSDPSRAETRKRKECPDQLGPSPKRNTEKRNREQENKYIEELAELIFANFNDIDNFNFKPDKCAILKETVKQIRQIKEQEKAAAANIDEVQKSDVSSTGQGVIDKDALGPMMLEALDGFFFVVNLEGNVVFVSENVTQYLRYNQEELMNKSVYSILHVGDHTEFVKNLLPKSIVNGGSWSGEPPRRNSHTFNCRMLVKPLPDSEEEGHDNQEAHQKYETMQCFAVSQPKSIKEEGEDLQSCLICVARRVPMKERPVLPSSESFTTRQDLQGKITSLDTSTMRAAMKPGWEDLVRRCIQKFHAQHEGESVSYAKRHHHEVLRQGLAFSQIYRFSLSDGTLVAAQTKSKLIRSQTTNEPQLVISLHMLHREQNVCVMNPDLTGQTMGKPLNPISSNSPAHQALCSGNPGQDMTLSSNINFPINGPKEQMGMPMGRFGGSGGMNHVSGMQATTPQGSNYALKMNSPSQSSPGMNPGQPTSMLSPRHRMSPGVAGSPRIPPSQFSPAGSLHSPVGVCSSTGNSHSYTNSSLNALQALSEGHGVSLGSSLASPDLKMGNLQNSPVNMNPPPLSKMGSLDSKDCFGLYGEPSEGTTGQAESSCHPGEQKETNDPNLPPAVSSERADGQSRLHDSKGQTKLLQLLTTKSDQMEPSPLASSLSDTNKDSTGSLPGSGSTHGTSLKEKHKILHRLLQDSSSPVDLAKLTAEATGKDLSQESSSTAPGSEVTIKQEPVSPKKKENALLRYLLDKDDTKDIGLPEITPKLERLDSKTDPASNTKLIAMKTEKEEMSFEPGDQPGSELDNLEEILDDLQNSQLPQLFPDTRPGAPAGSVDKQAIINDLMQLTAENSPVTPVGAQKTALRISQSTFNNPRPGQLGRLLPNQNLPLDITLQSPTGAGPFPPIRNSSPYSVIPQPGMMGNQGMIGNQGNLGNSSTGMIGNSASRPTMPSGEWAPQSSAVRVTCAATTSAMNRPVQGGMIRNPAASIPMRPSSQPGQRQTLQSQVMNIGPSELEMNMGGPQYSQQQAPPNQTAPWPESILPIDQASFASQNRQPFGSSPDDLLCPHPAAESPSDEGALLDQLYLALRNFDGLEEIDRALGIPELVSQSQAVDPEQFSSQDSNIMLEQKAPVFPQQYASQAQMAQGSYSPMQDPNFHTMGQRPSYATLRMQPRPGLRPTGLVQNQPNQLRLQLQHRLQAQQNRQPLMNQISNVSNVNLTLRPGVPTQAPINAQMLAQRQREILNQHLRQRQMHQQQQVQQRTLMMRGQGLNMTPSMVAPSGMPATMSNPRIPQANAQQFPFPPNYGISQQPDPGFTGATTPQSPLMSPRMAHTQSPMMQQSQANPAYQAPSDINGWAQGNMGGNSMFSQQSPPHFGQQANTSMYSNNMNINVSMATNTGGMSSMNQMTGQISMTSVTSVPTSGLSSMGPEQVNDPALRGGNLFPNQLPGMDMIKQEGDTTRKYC
Gli-Sufu block: Gli-Sufu pathway antagonism | Sufu-KO-LIGHT fibroblasts, Gli luciferase reporter luminescence | inhibition, % at 5 µM | hit rate 0.74% among 340,000;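 active = inhibition above about 55%, limit read from the data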
SRC3 inh: human NCOA3 inhibition. Q9Y6Q9. HEK293 GAL4-SRC3 luciferase reporter, luminescence. inhibition, % at 3.6 µM. hit rate 0.17% among 360,000;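 active = inhibition above a per-campaign cutoff, the mean of all compounds plus 3 SD, cut at about 60% in these data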;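 note: higher means less SRC3-driven luciferase light from the GAL4 reporter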
Gli-Sufu confirm: Gli-SUFU antagonism confirmation, single concentration; shares compounds with Gli-Sufu block; Sufu-KO-LIGHT cells, Gli luciferase reporter, luminescence; inhibition, % at 5 µM; hit rate 40% among 2,500; AID 602428;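 active = mean inhibition at 5 µM reaching about 45%, limit read from the data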
SufuKO cytotox: counter-screen for Gli-SUFU antagonists: cytotoxicity; shares compounds with Gli-Sufu block; Sufu-KO-LIGHT cells cytotoxicity, ATP luminescence; cytotoxicity, % at 5 µM; hit rate 32% among 2,500;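 active = mean cytotoxicity at 5 µM above about 25%, limit read from the data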;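 note: cells exposed to compound overnight for roughly 16 to 18 hours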
Wnt3a counter: counter-screen for Gli-SUFU antagonists: Wnt3a reporter inhibition. shares compounds with Gli-Sufu block. Wnt-LIGHT cells, Wnt3a-driven luciferase reporter, luminescence. inhibition, % at 6.25 µM. hit rate 20% among 2,500. AID 651995;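 active = mean inhibition above about 25%, limit read from the data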
Each line names hits and unclear results; the compound was inactive in the other large screens (follow-up assays come after a bar, where shown).

S=c1[nH]nc(CSCCOc2ccc(Cl)cc2Cl)o1	none | Gli-Sufu confirm inactive | SufuKO cytotox inactive | Wnt3a counter inactive
COc1ccc2cc(C(=O)N3CCN(c4ccccc4OC)CC3)[nH]c2c1	Gli-Sufu block 57 | Gli-Sufu confirm inactive | SufuKO cytotox inactive | Wnt3a counter inactive
Cc1cccnc1NC(=O)c1ccc(Cl)c(S(=O)(=O)N2CCCCCC2)c1	Gli-Sufu block 84 | Gli-Sufu confirm inactive | SufuKO cytotox inactive | Wnt3a counter inactive
Cc1noc(/C=C/c2ccccn2)c1[N+](=O)[O-]	Gli-Sufu block 99 | Gli-Sufu confirm inactive | SufuKO cytotox 29 | Wnt3a counter inactive
COCc1cc(CN2CCCC2)c(O)c2ncccc12	none
COc1ccc(C=NNc2nc3ccccc3s2)cc1	none
CCOc1cc(C(C(=O)NCC2CCCO2)N(C(=O)Cn2nnc3ccccc32)c2ccc(OC)c(OC)c2)ccc1O (centres undefined)	Gli-Sufu block 57 | Gli-Sufu confirm inactive | SufuKO cytotox inactive | Wnt3a counter inactive
CC(C)n1nnnc1C1(C)Cn2nccc2C(=O)N1Cc1cccc(C(F)(F)F)c1 (centres undefined)	none (no result: NR5A2 inv ag, NCOA1 inh, Gli-Sufu block, SRC3 inh)
CCN1CCCCC(NC(=O)c2cc(OC)c(OC)c(OC)c2)C1=O (centres undefined)	none (no result: NR5A2 inv ag, NCOA1 inh, Gli-Sufu block, SRC3 inh)
O=C(O)c1cc2nc(C3CC3)cc(C(F)(F)F)n2n1	Gli-Sufu block 56 | Gli-Sufu confirm inactive | SufuKO cytotox inactive | Wnt3a counter inactive
C=CC[C@H]1c2ccccc2[C@H]2N3N=Cc4ccccc4[C@H]3[C@H](CCCC)C(=O)N2N1C(=O)NCc1ccccc1	none (no result: NR5A2 inv ag, NCOA1 inh, Gli-Sufu block, SRC3 inh)
O=C(NC1CCCC1)C(c1ccccc1)N(Cc1cccnc1)C(=O)Cc1cccs1 (centres undefined)	Gli-Sufu block 57 | Gli-Sufu confirm inactive | SufuKO cytotox inactive | Wnt3a counter inactive
CCC(C)[C@H]1CN=C(N)N1CCc1cccc2ccccc12 (some centres undefined)	Gli-Sufu block 62 | Gli-Sufu confirm 66 | SufuKO cytotox inactive | Wnt3a counter inactive
CCOC(=O)[C@@]12CCCC3=C1N(CCC3)C(=O)[C@H]2CC(=O)NCCCCc1ccccc1	none (no result: NR5A2 inv ag, NCOA1 inh, Gli-Sufu block, SRC3 inh)
Cc1oc(/N=C/c2ccc(Cl)cc2)c(C#N)c1C	Gli-Sufu block 71 | Gli-Sufu confirm inactive | SufuKO cytotox inactive | Wnt3a counter inactive
CCN1C(=O)/C(=C\c2ccc(F)cc2)N=C1SCC(=O)NCc1ccco1	none
Cc1cc(=O)oc2cc(O)cc(O)c12	none
O=C(Nc1ccccc1C(F)(F)F)O[C@@H]1CC[C@@]23CCCN2C(=O)CCC[C@H]3C1	none (no result: NR5A2 inv ag, NCOA1 inh, SRC2 inh, Gli-Sufu block, SRC3 inh)
COC(=O)[C@]12C[C@H](CC(=O)NCCc3ccccc3OC)C(=O)N(Cc3cccc4ccccc34)C1=C[C@H](COCc1ccccc1)O[C@@H]2C	none (no result: NR5A2 inv ag, NCOA1 inh, Gli-Sufu block, SRC3 inh)
COc1ccccc1C(=O)N/C(=C\c1ccc(Br)cc1)C(=O)NCC(=O)O	Gli-Sufu block 97 | Gli-Sufu confirm inactive | SufuKO cytotox inactive | Wnt3a counter inactive
CCC(=O)c1ccccc1OCCCN1CCC(Cc2ccccc2)CC1	none | Gli-Sufu confirm inactive | SufuKO cytotox 33 | Wnt3a counter inactive
CC(=O)N1c2ccc(S(=O)(=O)N3CCC(C(=O)N4CCC(C)CC4)CC3)cc2CC1C (centres undefined)	none
CSc1nc2[nH]c3c(c2c2nncn12)CC(C)(C)OC3	Gli-Sufu block 98 | Gli-Sufu confirm inactive | SufuKO cytotox inactive | Wnt3a counter inactive
N#Cc1ccc(OCC(=O)Nc2ccccc2NS(=O)(=O)c2cccs2)cc1	none | Gli-Sufu confirm inactive | SufuKO cytotox inactive | Wnt3a counter inactive
O=C(CSCc1ccc(Cl)cc1Cl)Nc1ccccc1C(=O)Nc1ccc(C(=O)O)cc1	none | Gli-Sufu confirm inactive | SufuKO cytotox inactive | Wnt3a counter inactive
O=C(Nc1ccc(S(=O)(=O)N2CCCC2)cc1)c1ccc2c(=O)n3c(nc2c1)CCCCC3	none
CCc1cccc2c(C(C)c3ccccc3O)c[nH]c12 (centres undefined)	none (no result: NR5A2 inv ag, NCOA1 inh, Gli-Sufu block, SRC3 inh)
CC(COc1ccc(S(C)(=O)=O)cc1)CN1CCC(C(O)(c2ccccc2)c2ccccc2)CC1 (centres undefined)	none (no result: NR5A2 inv ag, NCOA1 inh, Gli-Sufu block, SRC3 inh)
CSCCC(NC(=O)c1cccc(S(=O)(=O)N2CCOCC2)c1)C(=O)Nc1ccc(F)cc1 (centres undefined)	Gli-Sufu block 68 | Gli-Sufu confirm inactive | SufuKO cytotox inactive | Wnt3a counter inactive
CCCSc1nnc(NC(=O)c2nc(SC)ncc2Cl)s1	Gli-Sufu block 56 | Gli-Sufu confirm inactive | SufuKO cytotox inactive | Wnt3a counter inactive
COc1ccc(C(=O)C(=O)N2CCN(C(=O)c3ccccc3C(F)(F)F)CC2)cc1OC	none (no result: NR5A2 inv ag, NCOA1 inh, Gli-Sufu block, SRC3 inh)
NC(=O)COc1ncnc2scc(-c3ccc(F)cc3)c12	none | Gli-Sufu confirm inactive | SufuKO cytotox inactive | Wnt3a counter inactive
CCCC(=O)NC(c1ccc(Cl)cc1)c1ccc2cccnc2c1O (centres undefined)	NR5A2 inv ag 77, Gli-Sufu block 86 | Gli-Sufu confirm 82 | SufuKO cytotox 35 | Wnt3a counter 71
CN1CCN(c2ccc(NC(=O)COc3ccccc3Cl)cc2)CC1	none
c1ccc(-c2cn(-c3ccccc3)c3[n+]2CCS3)cc1	Gli-Sufu block 65 | Gli-Sufu confirm 64 | SufuKO cytotox 26 | Wnt3a counter inactive
CCOC(=O)N(C)[C@H]1C[C@H]2c3[nH]c4c(-c5cccc(C)c5)cccc4c3CCN2C[C@H]1[C@H](C)O	none (no result: NR5A2 inv ag, NCOA1 inh, Gli-Sufu block, SRC3 inh)
Cc1cc(C)c(S(=O)(=O)N2CCN(C(=O)c3c(C)nn(-c4ccccc4)c3Cl)CC2)c(C)c1	Gli-Sufu block 98 | Gli-Sufu confirm inactive | SufuKO cytotox inactive | Wnt3a counter inactive
O=C(CNC(=S)N(Cc1ccc(F)cc1)C1CCCCC1)NC1CC1	Gli-Sufu block 59 | Gli-Sufu confirm inactive | SufuKO cytotox inactive | Wnt3a counter inactive
COC(=O)[C@]12C[C@H](CC(=O)NCc3ccc(C)o3)C(=O)N(Cc3cccc4ccccc34)C1=C[C@H](C(C)(C)C)O[C@@H]2C	none (no result: NR5A2 inv ag, NCOA1 inh, Gli-Sufu block, SRC3 inh)
COC(=O)[C@]12C[C@H](CC(=O)NCc3cccc(C(F)(F)F)c3)C(=O)N(CCc3ccc(OC)c(OC)c3)C1=C[C@H](C1CCCC1)O[C@@H]2C	none (no result: NR5A2 inv ag, NCOA1 inh, Gli-Sufu block, SRC3 inh)
Cc1sc2nc(COC(=O)CNC(=O)c3cc(F)ccc3F)[nH]c(=O)c2c1C	none (no result: NR5A2 inv ag, NCOA1 inh, Gli-Sufu block, SRC3 inh)
CCc1nnn2c1Cn1c3ccccc3c(=O)n1[C@@H](C(C)C)C2	none (no result: NR5A2 inv ag, NCOA1 inh, Gli-Sufu block, SRC3 inh)
CCC(=O)Nc1ccc(Cl)cc1C(=O)c1ccc[nH]1	none (no result: NR5A2 inv ag, NCOA1 inh, SRC2 inh, Gli-Sufu block, SRC3 inh)
CC(NC(=O)c1cc2c(=O)n3ccccc3nc2n(CC2CCCO2)c1=N)c1ccccc1 (centres undefined)	Gli-Sufu block 59 | Gli-Sufu confirm inactive | SufuKO cytotox inactive | Wnt3a counter inactive
Cc1c(C)n(Cc2ccc(-c3ccccc3C(=O)O)cc2)c2ccc(C(=O)N[C@@H](C)c3ccc(Br)cc3)cc12	none (no result: NR5A2 inv ag, NCOA1 inh, Gli-Sufu block, SRC3 inh)
Cc1cc(C)c2nc(NNC(=O)c3ccc(S(=O)(=O)N4CCc5ccccc5C4)cc3)sc2c1	none
